# Compound activity: PubChem BioAssay, several laboratories
# GDH-TPI counter-1 – GDH-TPI coupling enzyme inhibitors, primary screen, artefact control for M. tuberculosis FBA inhibitor project, biochemical, absorbance, full deck; GDH-TPI coupled enzyme counterscreen, NADH absorbance; inhibition, % at 4.8 µM; actives 1.2% (n = 360,000); AID 588335, 2011; in the data active = inhibition above about 30%;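 also: 0% = DMSO wells and 100% = wells lacking the enzyme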
# Mtb FBA inh – Mtb FBA enzyme inhibitors, primary screen, biochemical, fluorescence, strain H37Rv; Fructose-bisphosphate aldolase (Mycobacterium tuberculosis (strain ATCC 25618 / H37Rv)), …; AID 588726, 2011; purified M. tuberculosis FBA, fluorescence read-out; actives 2.3% (n = 360,000); inhibition, % at 1 µM;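 also: 0% = vehicle and 100% = reference inhibitor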
# Target sequence (P9WQA3 whole entry, looked up): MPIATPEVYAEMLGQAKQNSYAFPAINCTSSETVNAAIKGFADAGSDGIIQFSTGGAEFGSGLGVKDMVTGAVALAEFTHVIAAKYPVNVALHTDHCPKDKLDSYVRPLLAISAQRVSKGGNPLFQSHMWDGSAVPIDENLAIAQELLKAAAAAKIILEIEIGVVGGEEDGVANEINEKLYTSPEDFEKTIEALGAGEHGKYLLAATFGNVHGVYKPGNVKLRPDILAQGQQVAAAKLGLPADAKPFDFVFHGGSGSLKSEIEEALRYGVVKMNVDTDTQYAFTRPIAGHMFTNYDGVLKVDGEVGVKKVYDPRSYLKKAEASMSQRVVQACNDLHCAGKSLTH
# BioA inh – M. tuberculosis BioA enzyme inhibitors, primary screen, biochemical, plate reader, single point, HTS; 7,8-diaminopelargonic acid synthase BioA (Mycobacterium tuberculosis); purified M. tuberculosis BioA enzyme; inhibition, % at 9.99 µM; actives 0.096% (n = 360,000); AID 602481, 2012; in the data active = inhibition above about 40%
# FadD28 FP inh – inhibitors of FadD28 bisubstrate probe binding, primary screen, biochemical, fluorescence polarization, single point; Mycobacterium tuberculosis FadD28 fatty-acid-AMP ligase; inhibition, % at 12.5 µM; actives 0.22% (n = 360,000); AID 588549, 2011; in the data active = inhibition above about 8.5%, passing the limit was not always enough
# Mtb hypoxia rep – PubChem AID 1159583; fluorescence inhibition, % (no concentration beside the values); actives 0.1% (n = 300,000); M. tuberculosis hypoxia-regulated fluorescent reporter, fluorescence; in the data active = fluorescence inhibition mostly above about 23%, no sharp cut-off; inactive = mostly below about 17%
# Mtb FBA inh conf – M. tuberculosis aldolase blockers, biochemical, fluorescence, strain H37Rv, confirmation | purified M. tuberculosis FBA, fluorescence read-out | shares compounds with Mtb FBA inh | AID 651616, 2012 | actives 78% (n = 5,600) | inhibition, % at 1 µM;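 also: 0% = vehicle wells and 100% = reference inhibitor wells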
# GDH-TPI counter-2 – GDH-TPI coupling enzyme inhibitors, artefact control for M. tuberculosis FBA inhibitor project, biochemical, fluorescence, high throughput; GDH-TPI coupled enzyme counterscreen; actives 81% (n = 5,600); AID 652141, 2013; inhibition, % at 1 µM; shares compounds with Mtb FBA inh; in the data active = inhibition above about 10%
# * hit, by the source's call; nt = no result shown; + = active, no number. Compounds with a hit are over-represented: about 2.9% of the library has one in this group of screens. Rule as the data show it, unless noted: active = inhibition above about 27%; inactive = the rest.
SMILES,GDH-TPI counter-1,Mtb FBA inh,BioA inh,FadD28 FP inh,Mtb hypoxia rep,Mtb FBA inh conf,GDH-TPI counter-2
C/C=C/c1ccc2c(c1)O[C@H](CN(C)C(=O)NC1CCCCC1)[C@@H](C)CN([C@@H](C)CO)S2(=O)=O,nt,nt,-1,nt,nt,nt,nt
CNc1ccccc1C(=O)OC(C)C(=O)Nc1ccc(S(=O)(=O)N2CCCC2)cc1 (stereo not drawn),-1,39*,0,1,6,-2,-4
COc1ccc(-c2cc(C(=O)NC3CCCC3)c3ccccc3n2)cc1,21,41*,-2,0,2,72*,55*
CCCNC(=O)C[C@H]1CC[C@H]2[C@@H](COC[C@@H](O)CN2C(=O)c2ccccn2)O1,nt,nt,-3,nt,nt,nt,nt
COc1ccc(/C=C(\NC(=O)c2ccccc2)C(=O)NN=Cc2ccncc2)cc1,nt,nt,nt,nt,18,nt,nt
CCc1cc(=O)oc2cc(C)cc(OCC(=O)NC(Cc3ccc(Cl)cc3)C(=O)O)c12 (stereo not drawn),2,61*,0,-4,nt,44*,43*
CCc1noc(C)c1C(=O)N1CCN(S(=O)(=O)c2ccc(Cl)cc2)CC1,-10,33*,2,-3,1,94*,79*
O=C(C[C@@H]1CC[C@@H]2[C@H](COC[C@H](O)CN2C(=O)Nc2cccc(Cl)c2)O1)N1CCCCC1,nt,nt,1,nt,nt,nt,nt
CCCc1nc2sc3ccccc3c(=O)c2c(=O)n1CCOC,nt,nt,nt,nt,-9,nt,nt
O=C1CC(c2ccco2)CC2=C1C(c1ccccc1)n1nc(C(F)(F)F)nc1N2 (stereo not drawn),13,28*,-2,-3,nt,64*,53*
O=C(NC1CCS(=O)(=O)C1)c1cc2c(=O)n3ccccc3nc2n1Cc1ccccc1 (stereo not drawn),22,102*,2,-3,nt,+,196*
Cc1cc(=O)oc2c(C)c(OCC(=O)N3CCC(C(=O)O)CC3)ccc12,17,49*,0,-1,nt,18,15*
CC(c1ccccc1)N1CCn2c(nc3cc(NC(=O)NC4CCCCC4)ccc32)C1 (stereo not drawn),2,57*,2,-2,2,56*,52*
CCc1cc(=O)oc2cc(C)cc(OCC(=O)NC3CCN(Cc4ccccc4)CC3)c12,15,40*,-1,0,6,1,3
O=C(c1ccc2[nH]c3c(c2c1)CCCC3)N1CCN(c2ccc(F)cc2)CC1,4,-1,nt,0,nt,nt,nt
CCNC(=O)Nc1ccc2c(c1)C(=O)N(C)[C@H]1CC[C@@H](CC(=O)Nc3ccccc3)O[C@H]1CO2,nt,nt,-1,nt,nt,nt,nt
Cc1cccc(OCC(=O)NC(Cc2ccccc2)C(=O)O)c1 (stereo not drawn),-6,3,0,-3,-4,nt,nt
C[C@H]1CCCCO[C@H](CN(C)C(=O)Nc2cccc3ccccc23)[C@@H](C)CN([C@@H](C)CO)C(=O)c2cc(NC(=O)c3ccncc3)ccc2O1,nt,nt,3,nt,nt,nt,nt
Nc1c(C(=O)NCc2ccco2)c2nc3ccccc3nc2n1Cc1ccc(F)cc1,24,58*,-2,-6,nt,38*,37*
O=C(Nc1ccc2c(c1)OCO2)C1Cc2c(-c3ccc4c(c3)OCO4)ccnc2O1 (stereo not drawn),-6,36*,0,-4,nt,77*,61*
COc1cc(C=NNC(=S)Nc2cccc(C(=O)O)c2)ccc1O,nt,nt,nt,nt,7,nt,nt
COc1ccc(S(=O)(=O)Nc2ccc3c(c2)C(=O)N([C@@H](C)CO)C[C@H](C)[C@H](CN(C)Cc2ccc4c(c2)OCO4)O3)cc1,nt,nt,3,nt,nt,nt,nt
CC(=O)OC1C(OC(=O)CC(C)C)c2c(ccc3ccc(=O)oc23)OC1(C)C (stereo not drawn),nt,nt,nt,nt,10,nt,nt
N#Cc1cc(-c2ccccc2)c[nH]c1=O,12,58*,nt,0,2,94*,89*
CC(C)C(=O)Nc1ccc2c(c1)C(=O)N(C)[C@H]1CC[C@@H](CC(=O)NCc3cccc(F)c3)O[C@H]1CO2,nt,nt,-3,nt,nt,nt,nt
SMILES,GDH-TPI counter-1,Mtb FBA inh,BioA inh,FadD28 FP inh,Mtb hypoxia rep,Mtb FBA inh conf,GDH-TPI counter-2
C=CCNc1nc(NCC)nc(N2CCOCC2)n1,-2,-2,2,-4,nt,nt,nt
CCOC(=O)N1CCC(NC(=O)CSCc2nc(-c3sccc3C)oc2C)CC1,16,40*,1,-1,6,1,-1
CO[C@@H]1CN(C)C(=O)c2ccc(NC(=O)NC(C)C)cc2OC[C@@H](C)N(C)C[C@@H]1C,nt,nt,0,nt,nt,nt,nt
COc1ccc2[nH]c(C(=O)NCCCn3ccnc3)cc2c1,0,86*,-3,1,11,125*,90*
O=C(O)C1CCN(S(=O)(=O)c2cccs2)CC1,-2,32*,-2,-1,4,57*,36*
CCOC(=O)N1CCC2(CC1)CC(=O)c1c(ccc3oc(C(=O)O)c(C)c13)O2,27,82*,nt,-2,9,33*,30*
Cc1cc(C)n2cc(CSc3nnnn3C)nc2n1,6,28*,35,0,1,+,187*
Fc1ccc2cc(CCOC3CCCCO3)ncc2c1 (stereo not drawn),nt,nt,nt,nt,14,nt,nt
CNc1ccccc1C(=O)OCC(=O)N1CCN(c2ccc(OC)cc2)CC1,5,73*,0,-2,nt,0,-5
OCCNc1c2ccccc2nc2c(F)c(F)c(F)c(F)c12,2,72*,nt,-1,9,+,+
CCCCc1cc(=O)oc2cc(C)cc(OCC(=O)N3CCC(C(=O)O)(c4ccccc4)CC3)c12,10,62*,2,-3,nt,52*,34*
Cc1csc2nc(=O)c3ccccc3n12,5,49*,nt,-1,nt,+,175*
Cc1c(C(=O)NN=Cc2ccc(O)cc2)sc(=S)n1C,nt,nt,nt,nt,5,nt,nt
COc1ccc(C2CC(=O)C=C(c3cccc(NC(C)=O)c3)C2)cc1 (stereo not drawn),nt,nt,nt,nt,1,nt,nt
O=C(OCC(=O)N1CCC(Cc2ccccc2)CC1)c1ccccc1NCCO,7,80*,nt,1,6,47*,29*
COc1ccc(C(=O)Oc2ccc3ccc(=O)oc3c2)cc1OC,7,41*,-1,-2,7,147*,107*
Cc1noc(C)c1S(=O)(=O)Nc1cccc2c1O[C@@H](CN(C)Cc1ccc(Cl)c(Cl)c1)[C@@H](C)CN([C@H](C)CO)C2=O,nt,nt,-2,nt,nt,nt,nt
CC(C)Sc1nc(NCc2ccco2)c2c3c(sc2n1)COC(C)(C)C3,9,85*,-1,-3,-8,+,+
O=[N+]([O-])c1ccc(O)c(-c2nc(-c3ccccc3)c(-c3cccs3)[nH]2)c1,8,2,1,1,4,nt,nt
